Consider 40 compounds from PubChem BioAssay (Tox21).

Records with an inconclusive call do not appear. Entries that show only a call come without a potency. Values without a mark were called inactive. Activity calls are given as the source filed them. Calls come from the whole dose curve.
Potency is the fitted concentration of half-maximal effect.

The nature of this assay: p53 small molecule agonists, cell-based qHTS assay with human liver microsomes (AID 1963577).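 For activation: p53 response element beta-lactamase reporter cells with liver microsomes plus NADPH.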 The note with it: HCT-116 p53RE-bla with human liver microsomes, ratio, 16 h; series mostly up to 66 µM; activation: at the top concentration. The text has this:
National Center for Advancing Translational Sciences [NCATS]
Division of Preclinical Innovation [DPI]
U.S. Environmental Protection Agency [EPA]
National Institutes of Environmental Health Sciences [NIEHS]
National Toxicology Program [NTP]
U.S. Food and Drug Administration [FDA]
p53, a tumor suppressor protein, is activated following cellular insult, including DNA damage and other cellular stresses. The activation of p53 regulates cell fate by inducing DNA repair, cell cycle arrest, apoptosis, or cellular senescence. The activation of p53, therefore, is a good indicator of DNA damage and other cellular stresses. […] The activation of the reporter gene under culture conditions can be detected by fluorescence intensity.
Tox21 Assay Protocol Summary:
The p53RE-bla cells were dispensed at 4,000cells/3ul/well in 1536-well black-clear bottom plates. After the assay plates were incubated at 37 C, 5% CO2 incubator for 5 hours, 23 nL of compounds dissolved in DMSO, positive controls or DMSO only was transferred to the assay plate. Following compound addition, 3 uL of human liver microsomes (XenoTech, Kansas City, KS) at final concentration of 0.5 mg/mL and 1uL of Beta-Nicotinamide adenine dinucleotide 2-phosphate (NADPH) at final concentration of 0.5 mg/mL were transferred to the assay plate. The plates were incubated at 37 C for 16 hours. 1 uL of LiveBLAzer detection mixture was added to each well and the plates were incubated at room temperature in the dark for 2 h.
On the technique in general: Quantitative high-throughput screening tests each substance at several concentrations.
For the compound `N#Cc1ccccc1Cl`, the “activation” value was -0.316%.

Turning to `C[C@@H]1CN(C2CCC(C#N)(c3ccc(F)cc3)CC2)CC[C@]1(C(=O)O)c1ccccc1` (stereo not given in full), the “activation” value was -3.8% [at 30.3 µM].

As for `c1ccc(N2CCNCC2)cc1`, the “activation” value was 1.14% [at 30.3 µM].

On to `Nc1nc(N)nc(NC2CC2)n1`, for which the Potency entry was “inactive”.

Turning to `N#CCCO`, the “activation” value is 4.07%.

`CCSC(=O)N1CCCCCC1`: the Potency result was “inactive”.

In the case of `Cc1ccc2c(c1N)C(=O)c1ccccc1C2=O`, the “activation” value was -12.7%.

Regarding `CNC(=O)Oc1ccccc1OC(C)C`, the “activation” value is 7.75%.

`CCOc1cc(C=O)ccc1O`: the Potency result is “inactive”.

Turning to `CNC(C)(C)Cc1ccccc1`, the “activation” value was 5.64% [at 30.3 µM].

Turning to `O=C1c2ccccc2C(=O)N1SC(Cl)(Cl)Cl`, the Potency result is “inactive”.

Regarding `O=C1CCCO1`, the Potency result was “inactive”.

On to `CCOP(=S)(OCC)O/N=C(\C#N)c1ccccc1`, for which the Potency was 2.57 µM (active).

Take `CN(C)C(=S)SSC(=S)N(C)C`: the Potency result is “inactive”.

As to `CCOP(=O)(OCC)OCC`, the Potency entry was “inactive”.

For `CN1C[C@H](C(=O)N[C@]2(C)O[C@@]3(O)[C@@H]4CCCN4C(=O)[C@H](Cc4ccccc4)N3C2=O)C=C2c3cccc4[nH]cc(c34)C[C@H]21`, the “activation” value was -3.33% [at 30.3 µM].

In the case of `CC(C)c1ccc(O)cc1`, the “activation” value is -0.401%.

As for `CC(C)(C)C(O)(CCc1ccc(Cl)cc1)Cn1cncn1` (stereo not given), the Potency entry was “inactive”.

As for `C=C(C)C(=O)OCC1CO1` (stereo not given), the Potency result is “inactive”.

As for `CCCCC1C(=O)NC(=O)N(C2CCCCC2)C1=O` (stereo not given), the “activation” value is 0.846% [at 30.3 µM].

`CCCCON=O`: the “activation” value is -1.42%.

As for `N#Cc1cc(Br)c(O)c(Br)c1`, the Potency result is “inactive”.

As to `CCCCN(CCCCO)N=O`, the “activation” value is -0.164%.

With `COc1ccc2c(c1OC)C(=O)O[C@@H]2[C@H]1c2cc3c(cc2CCN1C)OCO3`, the “activation” value is -0.0616%.

On to `CN(C)N=O`, for which the Potency entry was “inactive”.

As for `CCC1(c2ccccc2)CCC(=O)NC1=O` (stereo not given), the “activation” value was 4.05% [at 30.3 µM].

Take `Nc1ccc(Oc2ccc(N)cc2)cc1`: the Potency entry was “inactive”.

For the compound `CN1CC[C@]23c4c5ccc(O)c4O[C@H]2[C@@H](O)CC[C@H]3[C@H]1C5`, the “activation” value was 1.32%.

For the compound `CSc1nc(NC(C)C)nc(NC(C)C)n1`, the Potency result was “inactive”.

As to `O=C(O)C1C2CCC(O2)C1C(=O)O` (stereo not given), the Potency entry was “inactive”.

As for `CC(C)(C1CCC(O)CC1)C1CCC(O)CC1` (stereo not given), the “activation” value is 1.28%.

For the compound `Nc1ccncc1`, the Potency entry was “inactive”.

With `CCCCCCI`, the “activation” value was -2.67%.

Consider `C[C@]12CCC(=O)C=C1CC[C@@H]1[C@@H]2CC[C@]2(C)C(=O)CC[C@@H]12`, for which the Potency entry was “inactive”.

Regarding `CN(C)CCC#N`, the Potency entry was “inactive”.

Take `C[C@H]1C(=O)O[C@@H]2CCN3CC=C(COC(=O)[C@](C)(O)[C@]1(C)O)[C@H]23`: the Potency result is “inactive”.

Take `CN=C=S`: the Potency entry is “inactive”.

With `COP(=O)(CCC(=O)NCO)OC`, the “activation” value is 0.275%.

Consider `CCCCCCCCCl`, for which the Potency entry was “inactive”.

On to `N#CC(Cl)(Cl)Cl`, for which the “activation” value is 14.3%.
